The test in a line: cytotoxicity in OV-90 ovarian cancer cells, dose response, PAX8 inhibitor project, cell-based, plate reader, dry powder, SA8 (AID 743149).

Results with a measured potency or affinity are listed apart. Calls of active or inactive are those of the source. How the calls were made is not given here.

In the case of `C[C@H](CO)N1C[C@H](C)[C@@H](CN(C)Cc2ccc(-c3ccccc3)cc2)Oc2ccc(NC(=O)C3CC3)cc2CC1=O`, the compound was classed as inactive.
The entry for `O=C(NCCc1ccccc1)c1ccc2c(c1)OCCCO2` is “inactive”; for `CCN(CC(=O)Nc1c(F)cccc1F)C(=O)c1cc(S(=O)(=O)N(C)C)ccc1N1CCCC1` it is “inactive”; for `N#C[C@@H]1[C@@H](c2ccc(C#Cc3ccccc3F)cc2)[C@H](CO)N1C(=O)C1CCCCC1` it is “inactive”.
The entry for `N#C[C@@H]1[C@H](c2ccc(C#CC3CCCC3)cc2)[C@H](CO)N1C(=O)Nc1ccc(F)cc1` is “inactive”; for `COc1cccc(C#Cc2ccc([C@@H]3[C@H](C#N)N(C(=O)c4ccccn4)[C@H]3CO)cc2)c1` it is “inactive”; for `C[C@@H]1CN([C@H](C)CO)C(=O)CCCn2cc(nn2)CO[C@H]1CN(C)C(=O)Nc1ccc(-c2cccs2)cc1` it is “inactive”.
The same measure for `COc1cccc(C#Cc2ccc([C@H]3[C@@H](CO)N(C(=O)C4CCCC4)[C@H]3C#N)cc2)c1`: “inactive”; for `O=C1/C(=C/c2cccc(Br)c2)SC(=S)N1CCC(=O)N(CCO)c1ccccc1`: “inactive”.
With `COc1ccc(S(=O)(=O)Nc2ccc3c(c2)CC(=O)N([C@@H](C)CO)C[C@@H](C)[C@@H](CN(C)Cc2ccc(-c4ccccc4)cc2)O3)cc1`, the result was inactive.
The entry for `Cc1ccc(S(=O)(=O)Nc2ccc3c(c2)C(=O)N([C@H](C)CO)C[C@@H](C)[C@H](CN(C)Cc2ccc(C(F)(F)F)cc2)OCCCC[C@H](C)O3)cc1` is “inactive”; for `C[C@H](CO)N1C[C@H](C)[C@H](CN(C)C(=O)Nc2ccc(-c3cccs3)cc2)OCc2cnnn2CCCC1=O` it is “inactive”; for `C[C@H](CO)N1C[C@H](C)[C@@H](CN(C)S(=O)(=O)c2ccc(-c3ccccc3)cc2)OCc2cn(nn2)CCCC1=O` it is “inactive”.
Consider `O=C(Nc1ccc(OCC(F)(F)C(F)F)c(C(F)(F)F)c1)c1ccccc1O`, for which the call was inactive.
The same measure for `COc1ccccc1C#Cc1ccc([C@@H]2[C@@H](C#N)N(C(=O)C3CCCCC3)[C@H]2CO)cc1`: “inactive”.
With `O=C(CN1C(=O)c2ccccc2S1(=O)=O)c1ccccc1Cl`, the result was inactive.
In the case of `C[C@H](CO)N1C[C@H](C)[C@@H](CN(C)S(=O)(=O)c2ccc(Cl)cc2)OCCCC[C@H](C)Oc2ccc(NS(=O)(=O)c3ccccc3)cc2C1=O`, the compound was called inactive.
For `Cc1ccccc1OCC(=O)Nc1cccc(C(=O)O)c1`, the call was inactive.
The same measure for `O=C(C[C@H]1CC[C@H]2[C@@H](COC[C@@H](O)CN2S(=O)(=O)c2cccc(Cl)c2)O1)Nc1ccc(-c2ccccc2)cc1`: “inactive”; for `N#C[C@@H]1[C@@H](c2ccc(C3=CCCCC3)cc2)[C@@H](CO)N1C(=O)NC1CCCCC1`: “inactive”; for `O=C1/C(=C/c2ccccc2)SC(=S)N1CC(=O)N1CCCCC1c1cccnc1` (stereo unspecified): “inactive”.
The entry for `O=C(CN1C(=O)c2ccccc2S1(=O)=O)c1ccc(Cl)cc1Cl` is “inactive”; for `COc1cccc(C#Cc2ccc([C@@H]3[C@@H](C#N)N(C(=O)C4CCCCC4)[C@H]3CO)cc2)c1` it is “inactive”.
The same measure for `N#C[C@H]1[C@@H](c2ccc(C3=CCCC3)cc2)[C@@H](CO)N1C(=O)NC1CCCCC1`: “inactive”; for `COCC(=O)N1[C@H](CO)[C@H](c2ccc(-c3cccnc3)cc2)[C@@H]1C#N`: “inactive”.
For `CCCC#Cc1ccc([C@H]2[C@@H](CO)N(C(=O)C3CCCCC3)[C@H]2C#N)cc1`, the compound was called inactive.
The same measure for `C[C@@H]1CN([C@H](C)CO)C(=O)CCCn2nncc2CO[C@H]1CN(C)Cc1ccc(Oc2ccccc2)cc1`: “inactive”; for `CCCC#Cc1ccc([C@@H]2[C@@H](C#N)N(S(=O)(=O)c3cccc(F)c3)[C@H]2CO)cc1`: “inactive”.
As to `O=C1/C(=C/c2ccccc2F)SC(=S)N1CC(=O)N1CCCCC1c1cccnc1` (stereo unspecified), the compound was classed as inactive.
The same measure for `N#C[C@H]1[C@@H](c2ccc(C#Cc3cccc(F)c3)cc2)[C@@H](CO)N1C(=O)C1CCCC1`: “inactive”; for `C[C@H](CO)N1C[C@H](C)[C@@H](CN(C)Cc2ccc(-c3ccccc3)cc2)Oc2ccc(NS(=O)(=O)c3ccccc3)cc2CC1=O`: “inactive”.

The values above are taken from PubChem BioAssay AID743149 (Broad Institute, 2013).
